Experimental data reported in PubChem BioAssay (NCI).
Values joined by “and” are separate entries in the source; they are usually repeats but may differ in a detail not shown here. Equal entries are not always repeated. Compounds without any hit were thinned out: in the full panel of roughly 79,000, 15% have a hit. Some structures have more than one record in an assay (separate samples or runs), and their calls can disagree. Active and inactive are the calls of the source. Cut-off read from the data, not from the text of the source: active = growth inhibition above about 70%; inactive = the rest.

How the values were obtained:
[1] = NCI Yeast Anticancer Drug Screen. Data for the rad50 strain (AID 155);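 note: 0% = growth of vehicle-only cultures of the same strain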; conditions: S. cerevisiae rad50 strain growth inhibition, stronger effect = higher value
How it was run: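 A DNA repair-deficient yeast mutant serves as the test organism; compound-induced growth inhibition is calculated against vehicle-treated cells.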

[2] = NCI Yeast Anticancer Drug Screen. Data for the mec2-1 strain (AID 157); conditions: S. cerevisiae mec2-1 strain, stronger effect = higher value
How it was run: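 Strain: mec2-1 (DNA repair/cell cycle alteration). Compound exposure, then growth measured; inhibition expressed relative to vehicle.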

[3] = NCI Yeast Anticancer Drug Screen. Data for the sgs1 mgt1 strain (AID 161);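 note: 0% = growth of cultures given vehicle only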; conditions: S. cerevisiae sgs1 mgt1 strain, stronger effect = higher value
How it was run: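 Genetically altered yeast, compound exposure, growth inhibition relative to vehicle.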

[4] = NCI Yeast Anticancer Drug Screen. Data for the cln2 rad14 strain (AID 165);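 note: 0% = growth equal to vehicle treated cultures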; conditions: S. cerevisiae cln2 rad14 strain, stronger effect = higher value
How it was run: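 Compounds are applied to the cln2 rad14 yeast strain, and growth is then compared with that of vehicle-treated cultures to give inhibition.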

[5] = NCI Yeast Anticancer Drug Screen. Data for the bub3 strain (AID 167); conditions: S. cerevisiae bub3 mutant strain, stronger effect = higher value
How it was run: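 Inhibition values come from growth of compound-treated mutant yeast normalised to vehicle-treated controls.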

[6] = NCI Yeast Anticancer Drug Screen. Data for the mlh1 rad18 strain (AID 175); conditions: S. cerevisiae mlh1 rad18 strain growth inhibition, stronger effect = higher value
How it was run: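 Read-out is yeast growth inhibition, calculated against vehicle-only controls. The compound was applied to a strain engineered with DNA damage repair alterations.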

[7] = at 5.0 µM (retest, dose inferred, filed as 0.5)
[8] = at 50.0 µM (retest, dose inferred, filed as 5.0)

Row | Structure (SMILES) | growth inhibition [1, 7] | growth inhibition [1, 8] | growth inhibition ([1]; at 50.0 µM) | growth inhibition [2, 7] | growth inhibition [2, 8] | growth inhibition ([2]; at 50.0 µM) | growth inhibition [3, 7] | growth inhibition [3, 8] | growth inhibition ([3]; at 50.0 µM) | growth inhibition [4, 7] | growth inhibition [4, 8] | growth inhibition ([4]; at 50.0 µM) | growth inhibition [5, 7] | growth inhibition [5, 8] | growth inhibition ([5]; at 50.0 µM) | growth inhibition [6, 7] | growth inhibition [6, 8] | growth inhibition ([6]; at 50.0 µM)
1 | CC1CC=CCC1C(=O)O (configuration not stated) | 8% (inactive) | -1% (inactive) | 36% (inactive) and 9.75% (inactive) | 2% (inactive) | -2% (inactive) | -17.2% (inactive) and 28.9% (inactive) | 2% (inactive) | -3% (inactive) | -10.5% (inactive) and -4.9% (inactive) | 13% (inactive) | 3% (inactive) | -8.4% (inactive) and -41.3% (inactive) | 6% (inactive) | 2% (inactive) | 33.3% (inactive) and -3.9% (inactive) | 4% (inactive) | -5% (inactive) | 9.65% (inactive) and 10.2% (inactive)
2 | Clc1ccc(CN2CCCN(Cc3ccc(Cl)cc3)C2c2cc3ccccc3c3ccccc23)cc1 | 49% (inactive) | 99% (active) | 70% (active) | 19% (inactive) | 98% (active) | 68.5% (inactive) | 38% (inactive) | 98% (active) | 87.8% (active) | 22% (inactive) | 96% (active) | 33.1% (inactive) | 22% (inactive) | 98% (active) | 98.7% (active) | 45% (inactive) | 98% (active) | 89.2% (active)
3 | CCOC(=O)[C@H]1Nc2ccc([N+](=O)[O-])cc2C2c3ccccc3CC21 (some centres not stated) | 32% (inactive) | 91% (active) | 80.3% (active) | -11% (inactive) | 48% (inactive) | 87.8% (active) | 24% (inactive) | 93% (active) | 91.2% (active) | 8% (inactive) | 91% (active) | 86.3% (active) | 6% (inactive) | 89% (active) | 88.2% (active) | 17% (inactive) | 90% (active) | 84% (active)
4 | CC(=O)OCC(OC(C)=O)C(OC(C)=O)C(OC(C)=O)C(OC(C)=O)C(/C=N/Nc1ccccc1)=N/Nc1ccccc1 (configuration not stated) | 21% (inactive) and -14% (inactive) | 90% (active) and 4% (inactive) | 94.8% (active) and 57.6% (inactive) | 4% (inactive) and 1% (inactive) | 68% (inactive) and -7% (inactive) | 48.1% (inactive) and 4.7% (inactive) | -12% (inactive) and -18% (inactive) | 50% (inactive) and 9% (inactive) | 47.8% (inactive) and 6.1% (inactive) | 23% (inactive) and 0% (inactive) | 86% (active) and 1% (inactive) | 44.4% (inactive) and 29.6% (inactive) | 7% (inactive) and -3% (inactive) | 87% (active) and -12% (inactive) | 86.3% (active) and 18.7% (inactive) | 26% (inactive) and -3% (inactive) | 93% (active) and -1% (inactive) | 95.2% (active) and 40.5% (inactive)
